# In PubChem BioAssay (EPA / NIEHS):
# Records with an inconclusive call do not appear. Calls of active or inactive are those of the source. Rule for the calls, unless noted: active = hit-call score of the fitted dose curve at least 0.9, where 1 is the maximum; inactive = score below 0.9.
# How the values were obtained:
# [1] = target: human RAR-related Orphan Receptor beta (RORb), RORB (gene 6096) (UniProt Q92753); test: ATG_RORb_TRANS: Attagene TRANS-FACTORIAL HepG2 Assay for human RAR-related Orphan Receptor beta (RORb) (AID 2283010; active = hit-call score of the fitted dose curve at least 0.9, where 1 is the maximum)
# How it was run: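 Multiplexed transcription-factor reporter assay: HepG2 cells transiently carrying NR-Gal4/GAL4-UAS constructs, 24 h treatment, mRNA quantified by RT-PCR plus capillary electrophoresis fluorescence; activity scored as induction over DMSO.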
# [2] = target: human RAR-related Orphan Receptor gamma (RORg), RORC (gene 6097) (UniProt P51449); test: ATG_RORg_TRANS: Attagene TRANS-FACTORIAL HepG2 Assay for human RAR-related Orphan Receptor gamma (RORg) (AID 2283011; active = hit-call score of the fitted dose curve at least 0.9, where 1 is the maximum)
# How it was run: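 Activity is scored as increase in GAL4-UAS reporter mRNA over DMSO, detected by fluorescent RT-PCR and capillary electrophoresis in HepG2 cells transiently expressing a RORg-Gal4 chimera, 24 h after dosing.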
# [3] = target: human Retinoid X Receptor beta (RXRb), RXRB (gene 6257) (UniProt P28702); test: ATG_RXRb_TRANS: Attagene TRANS-FACTORIAL HepG2 Assay for human Retinoid X Receptor beta (RXRb) (AID 2283013; active = hit-call score of the fitted dose curve at least 0.9, where 1 is the maximum)
# How it was run: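 After a 24 h incubation with test chemical, transfected HepG2 cells carrying NR-Gal4 fusions and GAL4-UAS reporter transcription units yield RNA whose reporter cDNA is FAM-labelled, HpaI-cut and sized by capillary electrophoresis; increases over DMSO are scored.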
# [4] = target: human Thyroid Receptor alpha (THRa1), THRA (gene 7067) (UniProt P10827); test: ATG_THRa1_TRANS: Attagene TRANS-FACTORIAL HepG2 Assay for human Thyroid Receptor alpha (THRa1) (AID 2283014; active = hit-call score of the fitted dose curve at least 0.9, where 1 is the maximum)
# How it was run: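 First, HepG2 cells receive multiple GAL4-UAS reporter units and the chimeric receptor. They are then dosed for 24 h, after which RNA is reverse-transcribed, amplified, labelled, HpaI-cut and sized by capillary electrophoresis; gain relative to DMSO is scored.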
# [5] = read-out: E-selectin (Homo sapiens) (UniProt P16581); test: BSK_3C_Eselectin: BioMAP Diversity Plus: 3C Assay for Eselectin Biomarker Activity (AID 2283015); conditions: primary human endothelial cells (HUVEC); actives raise or lower the signal;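 note: cell surface E-selectin protein quantified by ELISA 24 h after dosing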
# How it was run: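 Human vascular endothelium from umbilical vein is exposed to test chemicals for 24 h. E-selectin levels are read by ELISA and compared with DMSO controls.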
# [6] = read-out: Interleukin-1 alpha (IL1a), IL1A (gene 3552); test: BSK_BE3C_IL1a: BioMAP Diversity Plus: BE3C Assay for Interleukin-1 alpha (IL1a) Biomarker Activity (AID 2283016); conditions: primary human bronchial epithelial cells; actives raise or lower the signal
# How it was run: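 Measured in human lung primary bronchial epithelial cells: IL-1a by ELISA at 24 h after dosing, with bidirectional fitting against DMSO.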
# [7] = read-out: Monocyte Chemoattractant Protein-1 (MCP1), CCL2 (gene 6347); test: BSK_3C_MCP1: BioMAP Diversity Plus: 3C Assay for Monocyte Chemoattractant Protein-1 (MCP1) Biomarker Activity (AID 2283017); conditions: primary human endothelial cells (HUVEC); actives raise or lower the signal
# How it was run: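 Endothelial cells from human umbilical vein are dosed with chemical, cultured 24 h, then assayed for MCP-1 by ELISA; both increases and decreases are modelled against DMSO controls.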
# [8] = read-out: Monocyte Chemoattractant Protein-1 (MCP1), CCL2 (gene 6347); test: BSK_4H_MCP1: BioMAP Diversity Plus: 4H Assay for Monocyte Chemoattractant Protein-1 (MCP1) Biomarker Activity (AID 2283018); conditions: primary human endothelial cells (HUVEC); actives raise or lower the signal
# How it was run: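 Primary human umbilical vein endothelium is exposed to chemical for 24 h before MCP-1 is assayed by ELISA. Concentration-response fitted bidirectionally relative to DMSO.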
# [9] = read-out: Human Leukocyte Antigen - DR isotype (HLADR), HLA-DRA (gene 3122); test: BSK_3C_HLADR: BioMAP Diversity Plus: 3C Assay for Human Leukocyte Antigen - DR isotype (HLADR) Biomarker Activity (AID 2283019); conditions: primary human endothelial cells (HUVEC); actives raise or lower the signal;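 note: ELISA of cell-surface HLA-DR on HUVEC 24 h after dosing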
# How it was run: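 Endothelial cells from human umbilical vein are treated with test chemical; after 24 h, HLA-DR levels are measured by ELISA. Data are fitted in both directions using DMSO as the baseline.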
# [10] = read-out: Interleukin-8 (IL8), CXCL8 (gene 3576); test: BSK_3C_IL8: BioMAP Diversity Plus: 3C Assay for Interleukin-8 (IL8) Biomarker Activity (AID 2283020); conditions: primary human endothelial cells (HUVEC); actives raise or lower the signal
# How it was run: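 Using DMSO-treated wells as the baseline, bidirectional curve fitting was applied to ELISA-measured IL-8 from human umbilical vein endothelial cultures sampled 24 h after compound addition.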
# [11] = read-out: Monokine induced gamma interferon (MIG), CXCL9 (gene 4283); test: BSK_3C_MIG: BioMAP Diversity Plus: 3C Assay for Monokine induced gamma interferon (MIG) Biomarker Activity (AID 2283021); conditions: primary human endothelial cells (HUVEC); actives raise or lower the signal
# How it was run: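 ELISA-measured MIG in dosed HUVEC 3C cultures at 24 h, analysed by bidirectional fitting with DMSO defining baseline activity.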
# [12] = target: human Vitamin D Receptor (VDR), VDR (gene 7421) (UniProt P11473); test: ATG_VDR_TRANS: Attagene TRANS-FACTORIAL HepG2 Assay for human Vitamin D Receptor (VDR) (AID 2283022; active = hit-call score of the fitted dose curve at least 0.9, where 1 is the maximum)
# How it was run: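 Fluorescence of labelled reporter cDNA fragments, resolved by capillary electrophoresis, gives mRNA induction after 24 h treatment of HepG2 cells carrying transfected Gal4-fusion reporter units. Activity is fitted in the positive direction with DMSO as baseline.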
# [13] = BSK_3C_SRB: Viability Assessment in the BioMAP Diversity Plus: 3C Assay (AID 2283023); conditions: primary human endothelial cells (HUVEC);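 note: cells read 24 h after compound dosing; fitted both ways against DMSO so a hit may be signal rise or drop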
# How it was run: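 Cells were dosed with chemical, cultured 24 h, fixed with 10% TCA, stained with 0.1% SRB and read at 560 nm. Human umbilical vein endothelium was used; DMSO served as negative control and baseline.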
# [14] = read-out: Matrix Metallopeptidase 1 (MMP1), MMP1 (gene 4312); test: BSK_BE3C_MMP1: BioMAP Diversity Plus: BE3C Assay for Matrix Metallopeptidase 1 (MMP1) Biomarker Activity (AID 2283024); conditions: primary human bronchial epithelial cells; actives raise or lower the signal
# How it was run: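 In this multiplexed primary-cell system, human bronchial epithelium received chemicals for 24 h before an ELISA for MMP1. Values reflect bidirectional fits normalised to the DMSO baseline.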
# [15] = BSK_3C_Vis: BioMAP Diversity Plus: 3C Assay for Morphology Visualization (AID 2283025); conditions: primary human endothelial cells (HUVEC);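 note: fitted both ways so gain or loss versus DMSO counts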;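 for AC50: light microscopy image of cell morphology used as background control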
# How it was run: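 Light-microscopy morphology readout, 24 h exposure, human primary umbilical vein endothelium; analysed relative to DMSO with bidirectional fitting.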
# [16] = read-out: Pselectin, SELP (gene 6403); test: BSK_4H_Pselectin: BioMAP Diversity Plus: 4H Assay for Pselectin Biomarker Activity (AID 2283026); conditions: primary human endothelial cells (HUVEC); actives raise or lower the signal
# How it was run: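 Bidirectional fits against DMSO gave the endpoint. Cells: primary human umbilical vein endothelium, chemical-treated for 24 h before ELISA detection of P-selectin.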
# [17] = BSK_4H_SRB: Viability Assessment in the BioMAP Diversity Plus: 4H Assay (AID 2283027); conditions: primary human endothelial cells (HUVEC);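 note: cells exposed to compound for 24 h before staining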;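 for AC50: curves fitted both ways versus DMSO so AC50 may be loss or gain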
# How it was run: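 HUVEC, 24 h post-dose; 10% TCA fix, 0.1% SRB stain, A560 nm. Total protein = overt cytotoxicity, parallel to biomarker read. Bidirectional fit vs DMSO baseline.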
# [18] = BSK_BE3C_SRB: Viability Assessment in the BioMAP Diversity Plus: BE3C Assay (AID 2283028); conditions: primary human bronchial epithelial cells
# How it was run: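 Overt cytotoxicity was assessed as total protein in confluent human primary bronchial epithelial cultures 24 h after chemical addition, using 0.1% sulforhodamine B staining read at 560 nm.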
# [19] = read-out: Thrombomodulin, THBD (gene 7056); test: BSK_3C_Thrombomodulin: BioMAP Diversity Plus: 3C Assay for Thrombomodulin Biomarker Activity (AID 2283029); conditions: primary human endothelial cells (HUVEC); actives raise or lower the signal
# How it was run: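 In a multiplexed primary-cell system, human umbilical vein endothelium received chemical and was assayed 24 h later for thrombomodulin by ELISA. Parallel cultures were SRB-stained (0.1% SRB after 10% TCA fixation, read at 560 nm) to flag cytotoxicity.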
# Chain of E-selectin (Homo sapiens) (P16581 whole entry, looked up): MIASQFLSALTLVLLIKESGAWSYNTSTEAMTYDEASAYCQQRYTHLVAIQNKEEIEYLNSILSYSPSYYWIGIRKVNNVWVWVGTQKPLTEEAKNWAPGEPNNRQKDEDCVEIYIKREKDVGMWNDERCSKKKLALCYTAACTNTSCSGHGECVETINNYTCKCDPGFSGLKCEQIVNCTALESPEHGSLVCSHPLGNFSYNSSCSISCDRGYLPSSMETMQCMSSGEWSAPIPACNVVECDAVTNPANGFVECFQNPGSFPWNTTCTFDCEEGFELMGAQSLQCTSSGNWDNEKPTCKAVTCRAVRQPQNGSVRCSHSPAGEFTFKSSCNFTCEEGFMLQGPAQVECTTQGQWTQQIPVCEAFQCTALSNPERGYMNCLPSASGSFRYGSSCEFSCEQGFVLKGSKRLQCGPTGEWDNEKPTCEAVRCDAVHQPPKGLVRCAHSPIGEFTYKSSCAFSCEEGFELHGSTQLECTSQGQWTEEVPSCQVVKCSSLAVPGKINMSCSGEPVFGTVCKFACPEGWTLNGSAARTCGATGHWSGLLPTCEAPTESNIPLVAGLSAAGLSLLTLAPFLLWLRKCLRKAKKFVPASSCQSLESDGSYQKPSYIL
# Chain of human RAR-related Orphan Receptor gamma (RORg), RORC (gene 6097) (P51449 whole entry, looked up, the tested form may be a part): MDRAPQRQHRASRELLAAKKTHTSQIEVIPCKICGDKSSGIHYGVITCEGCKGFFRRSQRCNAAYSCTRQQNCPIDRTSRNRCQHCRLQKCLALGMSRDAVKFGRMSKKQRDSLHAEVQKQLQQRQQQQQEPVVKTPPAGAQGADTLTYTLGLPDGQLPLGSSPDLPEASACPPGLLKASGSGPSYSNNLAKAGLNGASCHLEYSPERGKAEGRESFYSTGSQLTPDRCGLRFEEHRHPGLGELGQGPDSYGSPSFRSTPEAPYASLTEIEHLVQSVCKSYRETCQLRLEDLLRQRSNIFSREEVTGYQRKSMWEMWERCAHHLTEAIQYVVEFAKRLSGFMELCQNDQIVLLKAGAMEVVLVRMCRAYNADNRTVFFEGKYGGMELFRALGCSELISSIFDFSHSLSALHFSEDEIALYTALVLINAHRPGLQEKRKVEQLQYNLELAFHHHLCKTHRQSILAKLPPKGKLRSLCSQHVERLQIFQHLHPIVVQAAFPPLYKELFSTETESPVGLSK
# Chain of human RAR-related Orphan Receptor beta (RORb), RORB (gene 6096) (Q92753 whole entry, looked up, the tested form may be a part): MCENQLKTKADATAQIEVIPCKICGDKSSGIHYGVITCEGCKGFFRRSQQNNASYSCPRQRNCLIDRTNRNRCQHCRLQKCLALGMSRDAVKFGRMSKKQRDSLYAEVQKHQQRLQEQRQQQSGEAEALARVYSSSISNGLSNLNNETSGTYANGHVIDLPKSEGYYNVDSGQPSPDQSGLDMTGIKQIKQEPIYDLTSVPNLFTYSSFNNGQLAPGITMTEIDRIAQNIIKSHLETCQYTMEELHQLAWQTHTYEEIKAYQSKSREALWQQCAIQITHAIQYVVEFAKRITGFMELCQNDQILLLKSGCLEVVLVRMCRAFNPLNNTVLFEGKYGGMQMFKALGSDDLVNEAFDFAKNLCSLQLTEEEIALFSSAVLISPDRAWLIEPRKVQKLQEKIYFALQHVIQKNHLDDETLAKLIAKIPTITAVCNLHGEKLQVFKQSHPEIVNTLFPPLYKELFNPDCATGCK
# Chain of human Vitamin D Receptor (VDR), VDR (gene 7421) (P11473 whole entry, looked up, the tested form may be a part): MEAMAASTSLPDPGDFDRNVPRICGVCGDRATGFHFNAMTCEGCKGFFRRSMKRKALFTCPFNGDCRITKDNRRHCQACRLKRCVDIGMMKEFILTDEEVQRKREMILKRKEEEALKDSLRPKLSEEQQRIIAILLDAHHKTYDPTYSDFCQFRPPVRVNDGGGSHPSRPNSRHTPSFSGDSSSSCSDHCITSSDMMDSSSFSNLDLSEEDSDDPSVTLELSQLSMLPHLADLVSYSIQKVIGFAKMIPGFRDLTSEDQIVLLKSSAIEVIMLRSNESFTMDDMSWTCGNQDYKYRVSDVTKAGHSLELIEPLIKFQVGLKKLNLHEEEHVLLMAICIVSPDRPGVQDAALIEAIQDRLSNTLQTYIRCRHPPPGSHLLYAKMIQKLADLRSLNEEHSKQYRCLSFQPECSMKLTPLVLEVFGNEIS
# Chain of human Thyroid Receptor alpha (THRa1), THRA (gene 7067) (P10827 whole entry, looked up, the tested form may be a part): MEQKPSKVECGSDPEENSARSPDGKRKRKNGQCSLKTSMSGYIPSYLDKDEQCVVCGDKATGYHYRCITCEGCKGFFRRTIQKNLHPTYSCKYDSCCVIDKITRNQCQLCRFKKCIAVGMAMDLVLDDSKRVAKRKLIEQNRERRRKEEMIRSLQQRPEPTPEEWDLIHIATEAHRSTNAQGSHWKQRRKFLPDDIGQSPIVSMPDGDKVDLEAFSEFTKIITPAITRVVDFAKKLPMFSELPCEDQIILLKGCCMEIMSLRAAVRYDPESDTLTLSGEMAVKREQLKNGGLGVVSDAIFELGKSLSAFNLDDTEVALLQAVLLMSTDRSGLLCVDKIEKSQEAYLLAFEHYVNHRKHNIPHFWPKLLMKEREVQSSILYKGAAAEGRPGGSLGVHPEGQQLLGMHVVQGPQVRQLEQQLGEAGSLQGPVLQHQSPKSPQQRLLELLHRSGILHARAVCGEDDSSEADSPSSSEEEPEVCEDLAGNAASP
# Chain of human Retinoid X Receptor beta (RXRb), RXRB (gene 6257) (P28702 whole entry, looked up, the tested form may be a part): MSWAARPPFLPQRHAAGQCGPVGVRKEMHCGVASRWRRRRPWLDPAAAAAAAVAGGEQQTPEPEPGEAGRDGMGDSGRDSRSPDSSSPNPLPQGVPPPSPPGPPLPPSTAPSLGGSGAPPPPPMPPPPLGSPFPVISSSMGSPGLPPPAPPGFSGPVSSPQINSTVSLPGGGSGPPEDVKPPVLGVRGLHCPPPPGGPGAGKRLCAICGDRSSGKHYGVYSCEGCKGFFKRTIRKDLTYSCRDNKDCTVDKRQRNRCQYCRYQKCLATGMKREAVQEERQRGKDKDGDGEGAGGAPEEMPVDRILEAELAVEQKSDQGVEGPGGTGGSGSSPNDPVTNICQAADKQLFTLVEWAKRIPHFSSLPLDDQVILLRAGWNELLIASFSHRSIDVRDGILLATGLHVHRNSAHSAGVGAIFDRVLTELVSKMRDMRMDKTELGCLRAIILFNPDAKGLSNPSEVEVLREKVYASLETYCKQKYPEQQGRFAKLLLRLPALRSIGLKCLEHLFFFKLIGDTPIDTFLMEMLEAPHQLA
structure (smiles),measurement,setting,value
FC(F)(F)COC(OCC(F)(F)F)OCC(F)(F)F,outcome,[1],inactive
same,outcome,[2],inactive
same,outcome,[3],inactive
same,outcome,[5],inactive
same,outcome,[6],inactive
same,outcome,[7],inactive
same,outcome,[8],inactive
same,outcome,[9],inactive
same,outcome,[10],inactive
same,outcome,[11],inactive
same,outcome,[12],inactive
same,outcome,[13],inactive
same,outcome,[14],inactive
same,outcome,[16],inactive
same,outcome,[17],inactive
same,outcome,[18],inactive
same,outcome,[19],inactive
NNC(=O)c1ccncc1,outcome,[1],inactive
same,outcome,[2],inactive
same,outcome,[4],inactive
same,outcome,[5],inactive
same,outcome,[6],inactive
same,outcome,[7],inactive
same,outcome,[8],inactive
same,outcome,[9],inactive
same,outcome,[10],inactive
same,outcome,[11],inactive
same,outcome,[12],inactive
same,outcome,[13],inactive
same,outcome,[14],inactive
same,outcome,[15],inactive
same,outcome,[16],inactive
same,outcome,[17],inactive
same,outcome,[18],inactive
same,outcome,[19],inactive
CCCCCOC(C)=O,outcome,[1],inactive
same,outcome,[2],inactive
same,outcome,[4],inactive
same,outcome,[5],inactive
same,outcome,[6],inactive
same,outcome,[7],inactive
same,outcome,[8],inactive
same,outcome,[10],inactive
same,outcome,[11],inactive
same,outcome,[12],inactive
same,outcome,[13],inactive
same,outcome,[14],inactive
same,outcome,[15],inactive
same,outcome,[16],inactive
same,outcome,[17],inactive
same,outcome,[18],inactive
same,outcome,[19],inactive
OCCC(F)(F)C(F)(F)C(F)(F)C(F)(F)F,outcome,[1],inactive
same,outcome,[2],inactive
same,outcome,[4],inactive
same,outcome,[5],inactive
same,outcome,[6],inactive
same,outcome,[7],inactive
same,outcome,[8],inactive
same,outcome,[10],inactive
same,outcome,[11],inactive
same,outcome,[12],inactive
same,outcome,[13],inactive
same,outcome,[14],inactive
same,outcome,[16],inactive
same,outcome,[17],inactive
same,outcome,[18],inactive
same,outcome,[19],inactive
c1ccc(C(O[C@@H]2CCCN(CCc3ccc4c(c3)OCO4)C2)c2ccccc2)cc1,outcome,[2],inactive
same,outcome,[3],inactive
same,outcome,[4],inactive
same,outcome,[5],inactive
same,outcome,[6],inactive
same,outcome,[7],inactive
same,AC50,[8],23.6 µM (active)
same,AC50,[10],25.9 µM (active)
same,outcome,[11],inactive
same,AC50,[13],25.2 µM (active)
same,AC50,[14],26.8 µM (active)
same,AC50,[15],9.8 µM (active)
same,outcome,[16],inactive
same,AC50,[17],25.4 µM (active)
same,outcome,[18],inactive
same,outcome,[19],inactive
CCCCCCCCN(C)C,outcome,[2],inactive
same,outcome,[3],inactive
same,outcome,[5],inactive
same,outcome,[6],inactive
same,outcome,[7],inactive
same,outcome,[8],inactive
same,outcome,[9],inactive
same,outcome,[10],inactive
same,outcome,[11],inactive
same,outcome,[12],inactive
same,outcome,[13],inactive
same,outcome,[14],inactive
same,outcome,[15],inactive
same,outcome,[16],inactive
same,outcome,[17],inactive
same,outcome,[18],inactive
same,outcome,[19],inactive
